# Compound activity deposited in PubChem BioAssay by National Center for Advancing Translational Sciences (NCATS).
# Only some compounds are listed: those with a hit (about 5.7% of all), similar ones and a draw of the others.
# RORg inh = inhibitors of mouse ROR gamma transcriptional activity; hit rate 5.4% among 310,000; AID 2551; Drosophila S2 Gal4-RORgamma UAS-luciferase reporter, 20 h; Potency, µM (series often up to 53.6 µM), for inactives: at the top dose activity change, negative = inhibition, usual class: inhibitors; P51450; further: nearly all actives have a fitted effect of over 60% in size
#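 ROR gamma transcriptional activity was tracked as Gal4-UAS luciferase output in stably transfected Drosophila Schneider cells, with compound added 1 hr before 700 uM copper sulfate induction and a 20 hr ambient-temperature incubation.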
# VP16 counter = inhibits Gal4-VP16 luciferase reporter, ROR gamma counter-screen. Drosophila S2 Gal4-VP16 UAS-luciferase, luminescence, 20 h. hit rate 3.5% among 310,000. Potency, µM (highest dose often 53.6 µM), for inactives: top-dose activity, negative = inhibition, hits mostly inhibitors;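 further: Gal4-VP16 expression switched on by copper sulfate through the metallothionein promoter; nearly all actives have a fitted effect of over 50% in size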
# NPSR antag = blocks cAMP signaling of the human neuropeptide S receptor. CHO-NPSR cells, cAMP TR-FRET, antagonist mode. Q6W5P4. Potency, µM (top dose mostly 38.3 µM), without a hit: at the highest dose activity change, negative = inhibition, hits mostly inhibitors. hit rate 1% among 220,000; further: nearly all actives have a fitted effect of over 50% in size
# Target sequence (Q6W5P4 whole entry, looked up): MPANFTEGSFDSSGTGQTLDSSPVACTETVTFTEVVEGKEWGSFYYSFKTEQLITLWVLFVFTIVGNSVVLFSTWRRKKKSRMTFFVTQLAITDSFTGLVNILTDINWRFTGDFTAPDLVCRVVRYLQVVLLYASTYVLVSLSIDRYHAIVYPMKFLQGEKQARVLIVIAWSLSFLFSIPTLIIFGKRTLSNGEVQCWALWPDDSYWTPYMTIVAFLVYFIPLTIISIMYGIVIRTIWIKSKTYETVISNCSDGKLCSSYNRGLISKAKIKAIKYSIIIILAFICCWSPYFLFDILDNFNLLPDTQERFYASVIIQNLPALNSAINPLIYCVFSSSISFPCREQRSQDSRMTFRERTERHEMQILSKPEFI
# B2AR arrestin = beta2AR (human) beta-arrestin recruitment activity. beta-arrestin recruitment to beta2AR, cell-based reporter. Potency, µM (titrated, usually from 46.1 µM), without a hit: top-dose activation, actives largely listed as activators. hit rate 0.02% among 330,000. AID 492947;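 further: 0% = DMSO controls and full agonism = EC100 isoproterenol or metaproterenol; nearly all actives have a fitted effect of over 65% in size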
# The depositor's hits bear a star; ? = inconclusive; / = no result given; ! = not active in a repeat; [ ] = another dose, or the depositor's remark. The call rests on the fitted dose curve; in most records, active means well fitted curve in the direction sought with a large enough effect; inconclusive means small, poorly fitted or top-dose-only effect, or another doubt; inactive means no such curve, though single readings can be large; an effect the other way counts as inactive or inconclusive. Unless noted, on the % scale 0 is the no-effect control and ±100 the full control effect; potency means the concentration at half of the fitted maximal effect.
SMILES,RORg inh,VP16 counter,NPSR antag,B2AR arrestin
O=C1N/C(=N\N=C\c2ccccn2)SC1Cc1cccc(SC(F)F)c1 (centres undefined),1.8µM*,3.2µM*,?,0%
CC(C)(C)c1ccc(/C=C2\SC(=O)N(CCNC(=O)c3cccc(S(=O)(=O)N4CCOCC4)c3)C2=O)cc1,?,2µM*,20%,-1%
CCCCCCCCCCCCC1CO1 (centres undefined),-6%,11%,/,/
COc1cccc(NC(=S)Nc2cccnc2)c1,?,-11%,16%,-1%
CC1CN(c2ccc([N+](=O)[O-])c(NCCOc3ccc(Cl)cc3)c2)CC(C)N1 (centres undefined),?,18µM*,/,0%
C=CCNC(=S)N/N=C/c1ccc(-c2cccc([N+](=O)[O-])c2)o1,0.5µM*,2.5µM*,-26%,0%
C/C(CC(=O)Nc1cccc2c1CCCC2)=N\NC=O,-12%,17%,-18%,-1%
COc1cccc(/C=N/Nc2ncnc(Cl)c2N)c1O,1.8µM*,3.2µM*,-18%,-1%
Cc1cc(OCC(=O)Nc2ccc3oc(-c4ccncc4)nc3c2)ccc1Cl,-1%,17%,-5%[46.1 µM],/
O=C(N/N=C/c1c(-c2ccccc2)[nH]c2ccccc12)c1cccnc1,17%,-19%,-22%,0%
COc1ccc(/C=C/C(=O)c2ccc(O)cc2)cc1CN1CCOCC1,38%,-2%,5%,0%
CCSS(=O)(=O)c1cccc2cccnc12,22µM*,?,?,3%
COc1cc(NC(=O)CSc2nc3c(C)ccc(C)c3cc2C)c(C(=O)O)cc1OC,24%,?,-14%,0%
Clc1cnc(N/N=C/c2cccs2)c(Cl)c1,7.9µM*,?,-3%[46.1 µM],0%
Cc1onc(-c2c(F)cccc2Cl)c1C(=O)Nc1nccs1,13µM*,?,6%,0%
CN(C)c1ccc(C(=C2C=CC(=[N+](C)C)C=C2)c2ccc(N(C)C)cc2)cc1,1.1µM*,1.6µM*!,/,/
Cc1ccc(C2C=C(c3ccc4c(c3)OCO4)Nc3ncnn32)cc1 (centres undefined),-3%,-1%,-26%[46.1 µM],-1%
Oc1c(CN2CCN(c3ccccn3)CC2)cc(Cl)c2cccnc12,0.45µM*,?,?,?
CNC(=O)c1ccc(S(=O)(=O)c2ccc(Cl)cc2)c(NC(C)=O)c1,17%,1%,/,-1%
COc1ccc(C(=O)c2cn(CC(=O)Nc3cc(OC)cc(OC)c3)c3ccc(OC)cc3c2=O)cc1,/,/,/,0%
N/C(=N\OC(=O)c1ccccc1)c1ccccn1,1.6µM*,?,4%,0%
COc1cc(C(=O)O/N=C2\CCCc3c2ccc(OC)c3[N+](=O)[O-])cc(OC)c1OC,1%,-11%,-4%[46.1 µM],0%
Cc1cc(C(=O)OCC(=O)Nc2ccccc2Br)c(C)o1,/,/,/,0%
N/C(=N\N=C\c1ccc(Br)o1)c1nonc1N,-42%,5%,-35%,-1%
C[N+](C)(C)CCC(=O)c1cccc2ccccc12,/,/,32µM*,/
SMILES,RORg inh,VP16 counter,NPSR antag,B2AR arrestin
O=C(/C=C/c1cccnc1)c1ccc(O)cc1,13µM*,-88%,8%,0%
O=C(c1sc2cc(Cl)ccc2c1Cl)N1CCN(CCc2ccccn2)CC1,10%,-11%,/,-1%
COC(=O)C(Cc1ccc(O)cc1)NC(=O)c1ccccc1 (centres undefined),2.2µM*,?,-7%[46.1 µM],0%
O=C(N/N=C/c1ccc(N2CCOCC2)o1)c1cccc(F)c1,11µM*,13µM*,?,-1%
COc1ccc(Br)cc1/C=C/C(=O)NC(=S)Nc1ccc(CN2CCOCC2)cc1,1.8µM*,4.5µM*,/,-1%
Cc1nn(-c2ccccc2)c(C)c1/C=N/n1c(-c2ccc(C(C)(C)C)cc2)n[nH]c1=S,2.2µM*,-11%,?,0%
COc1ccc(N=C2C(=Nc3ccc(OC)cc3)N(c3ccccc3)C(=S)N2C(=O)c2ccc(Cl)cc2)cc1,14µM*,?,-6%[46.1 µM],0%
CN1CCN(c2ncc3nc(-c4cccs4)c(=O)n(CCC#N)c3n2)CC1,0.71µM*,6.3µM*,/,/
CN(C)c1ccc(-c2sc(Nc3ccccc3)n[n+]2-c2ccc(F)cc2)cc1,14µM*,3%,/,0%
FC(F)(F)c1ccccc1-c1cncnc1NCc1cccs1,10%,-1%,/,/
COc1ccc(CNc2ncnc3ccc(-c4c(C)noc4C)cc23)cc1,-1%,-4%,/,/
CCCOc1cc(N)ccc1C(=O)OCCN(CC)CC,3%[2.98 µM],5%[17 µM],/,0%
CS(=O)(=O)Nc1nc2n(n1)C(c1ccc(F)cc1)CC(c1ccccc1)N2 (centres undefined),-10%,-7%,-31%,-1%
Cc1ccc(OCC(=O)N/N=C\c2cn(C)c3ccccc23)c([N+](=O)[O-])c1,11µM*,?,-12%[46.1 µM],0%
N#C/C(=C\c1ccccc1[N+](=O)[O-])C(=O)NC1CCCCC1,?,8.9µM*,-20%,0%
COc1ccc(NC(=O)COC(=O)CCOc2ccccc2C)cc1Cl,/,/,/,0%
O=C(NC(=S)NCC1CCCO1)C(c1ccccc1)c1ccccc1 (centres undefined),7.1µM*,6.3µM*,2%,-1%
Clc1cnc(N/N=C/c2ccco2)c(Cl)c1,5.6µM*,13µM*,-3%,0%
O=C(Nc1ccccc1N1CCN(C(=O)c2ccccc2)CC1)c1cc2ccccc2o1,-2%,2%,4µM*,-2%
O=C(Nc1ccncc1)c1ccc(Br)cc1,27%,3%,/,0%
COc1ccccc1CNc1cc(-c2ccccc2C(F)(F)F)ncn1,12%,7%,/,/
O=C(NCc1ccccc1F)c1ccc2c(c1)OCO2,36%,5%,-4%[46.1 µM],0%
NNc1nc(Nc2ccc([N+](=O)[O-])cc2)nc(N2CCCCCC2)n1,?,16µM*,/,0%
O=C(N/N=C(\c1ccccc1)c1ccccn1)c1ccccc1Cl,0.71µM*,1.1µM*,/,-1%
O=c1[nH]c(C2CC2)nc2sc3c(c12)CCCC3,10%,16%,17%,-1%
SMILES,RORg inh,VP16 counter,NPSR antag,B2AR arrestin
COc1cc(/C=C2/SC(=O)NC2=O)ccc1OCc1ccccc1,?,?,/,0%
Cc1cc(Br)ccc1NC(=S)NCCc1ccccc1,2.5µM*,6.3µM*,/,-1%
Cc1cc(=O)oc2cc(Oc3ccc([N+](=O)[O-])cc3[N+](=O)[O-])ccc12,11µM*,-80%,-6%[46.1 µM],0%
O=CN1CCN(C(=S)Nc2ccc(OC(F)F)cc2)CC1,29%,-3%,?,0%
O=c1[nH]c2ccc(S(=O)(=O)N3CCCCC3)cc2[nH]c1=O,?,0%,-2%[46.1 µM],0%
Cc1ccc(N2CCN(CC(=O)Nc3c(C(=O)C4CC4)oc4ccccc34)CC2)cc1,-5%,-3%,-3%[46.1 µM],0%
Cc1cc(O)ccc1NS(=O)(=O)c1ccc2c3c(cccc13)C(=O)N2,-15%,9%,/,0%
CCCCOc1cccc(C(=O)NC(=S)Nc2ccc(Cl)c(C(=O)O)c2)c1,18%,-23%,-39%,0%
